Tgondii IFNg – blocks Toxoplasma gondii growth in the presence of IFN-gamma. activity change, negative = inhibition, % (no concentration beside the values). Toxoplasma gondii growth in IFN-gamma-treated host cells; active compounds read low. hit rate 3.8% among 69,000; in the data active = activity change below about -70%, passing the limit was not always enough;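 note: host cells are HeLa cells infected with Toxoplasma gondii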
Active calls of the source: *; i = inactive; ! = not confirmed by another sample. The sample as a whole holds a higher share of hits than the screen did.

SMILES	Tgondii IFNg
N#CC(C#N)Cc1ccc(O)cc1	16.3
Cc1ccc(C(C)CCN2CC3CCCN3C[C@H]2C)o1 (some centres undefined)	30.3
C1=C(N2CCC(Cc3ccccc3)CC2)Cc2ccccc21	63.8
CNC(=O)c1ccc(CN2CCCC(CCc3ccccc3C)C2)cc1 (centres undefined)	-7.4
Clc1ccc(Nc2nc3nonc3nc2Nc2ccc(Cl)cc2)cc1	-103.2*
CCOc1ccc(NC(=O)Cn2ncc3c(N4CCC(C)CC4)ncnc32)cc1	-30.8
CC(=O)O[C@@H]1CC2C(C)(C)[C@H](O)CC[C@]2(C)C2CC[C@@]3(C)[C@H](c4ccoc4)OC(=O)C4OC43[C@@]21C (some centres undefined)	-71.2*
COC(=O)C[C@@H]1CC[C@H]2[C@H](COc3ccc(NC(=O)Nc4c(C)noc4C)cc3C(=O)N2C)O1	12.3
CCCCNC(=O)N1CCC2(CC1)OC(C(=O)NCc1ccccn1)Cn1ccnc12 (centres undefined)	329.7
CCOc1ccc(-c2nc(Cc3noc(-c4cccnc4)n3)c(C)o2)cc1	55.1
C=C1COC(=O)N1Cc1ccccc1Cl	-9.1
CC1(C(=O)NCc2ccc(F)cc2F)CCN(C(=O)c2ccc(F)cc2)CC1	13.5
COc1ccc(C(=O)NC2CCCc3c2cnn3Cc2ccccc2Cl)cc1 (centres undefined)	-80.2*
C[C@@H]1CN([C@H](C)CO)C(=O)c2c(c3ccccc3n2C)-c2ccccc2CO[C@H]1CN(C)Cc1cccc(C(F)(F)F)c1	-74.4*
CCN(CCN1CCCC1)C(=O)c1cccc(-c2ccc(O)cc2)c1	-10.0
COc1ccc(C(=O)NCCc2csc(-c3cccc(F)c3)n2)c(OC)c1	-81.1*
CC(=O)Nc1cccc(-c2cnn3cccnc23)c1	-49.9
CO[C@H]1CN(C)C(=O)c2ccc(NS(C)(=O)=O)cc2OC[C@@H](C)N(C(=O)CN(C)C)C[C@H]1C	-48.4
Cn1ncc2c(NCc3cc(C(C)(C)C)n[nH]3)nc(C(C)(C)C)nc21	-75.2*
Cc1cc(C)n(-c2cccc(-c3ccccc3OC(C)C(N)=O)c2)n1 (centres undefined)	11.5
CCN1C(=O)CCc2cc(NS(=O)(=O)c3cc(F)ccc3F)ccc21	53.3
Nc1nc(N)c2c(OCc3ccc(C(F)(F)F)cc3)cccc2n1	-73.5*
CCc1nc(OCC(=O)Nc2ccc(C(C)C)cc2)c2ccccc2n1	5.0
O=C(c1csc(Cc2ccccc2)n1)N1Cc2cnn(CCO)c2C1	0.7
CCn1c(CC2CCN(C(=O)CN3CCCCCC3=O)CC2)nn(C)c1=O	0.3
SMILES	Tgondii IFNg
COC(=O)C[C@H]1CC[C@@H]2[C@H](COC[C@@H](O)CN2S(=O)(=O)c2cn(C)cn2)O1	8.1
CCOc1cccc(C2c3[nH]c4ccccc4c3CCN2C(=O)Cc2cccs2)c1 (centres undefined)	i
O=C(NCCN1CCOCC1)c1csc(-c2ccc(N3CCCC3)nc2)n1	-99.6*
O=c1[nH]cc(F)c(=O)[nH]1	-96.3*!
CCOC(=O)c1cnc2ccccc2c1NCCO	13.2
CN(C)c1ccc(/C=C/C=c2\sc3nc4ccccc4n3c2=O)cc1	91.2
CNc1cc(OC)c(C(=O)N[C@@H]2CCN(Cc3ccccc3)[C@@H]2C)cc1Cl (racemic)	-52.7
COCCN1CC2(CCN(C(=O)C3=CCCC3)CC2)CC1COC (centres undefined)	-5.1
Cc1nc2nc(C)c(CCC(=O)O)c(=O)n2[nH]1	-9.4
CCCC#Cc1ccc2c(c1)O[C@@H](CN(C)Cc1ccccn1)[C@@H](C)CN([C@H](C)CO)S2(=O)=O	-29.5
CNC(=O)[C@@H]1CC2CN(S(=O)(=O)c3ccc(C)c(F)c3)CC2N1C (some centres undefined)	-92.9*
CCCCc1cn(CC2CCN(C(=O)c3cccs3)CC2)nn1	2.8
CC1=C(C(=O)Nc2cccc(F)c2)C2(CCN(S(C)(=O)=O)CC2)OC1=O	12.0
Cc1cccc(NC(=O)CNC(C)c2ccc(Cl)cc2)c1C (centres undefined)	5.2
COc1ccc2[nH]c(-c3nc(CCN(C)C(=O)c4ccncc4)no3)cc2c1	101.6
COc1ccccc1NC(=O)c1nnn(Cc2nc(-c3ccccc3)oc2C)c1C	-4.0
COCCC(=O)N1Cc2nccn2CC(COCc2cccnc2)C1 (centres undefined)	-1.7
C#Cc1cccc(C(=O)N(C)CCOc2ccccc2CC)c1	-23.8
CCc1ccccc1NC(=O)c1nnn(Cc2nc(-c3cc(Br)ccc3OC)oc2C)c1C	55.5
COc1ccc2c3c(n(C)c2c1)[C@@H](CO)N(C(C)=O)CC31CCN(C(=O)c2cnccn2)CC1	368.2
COc1ccc(-c2nc(Nc3ccc(CN4CCC(C)CC4)cc3)c3ccccc3n2)cc1	-41.0
O=C(CN1CCCC1Cn1cccn1)Nc1nc2c(s1)CCCC2 (centres undefined)	-77.7*
Cc1c(C(=O)NCCCN2C(C)CCCC2C)oc2ccc3c(c12)C(O)CC1(CCCCC1)O3 (centres undefined)	-56.2
c1n[nH]c(SCCNC2CCN(c3ccc4c(c3)OCO4)CC2)n1	5.0
O=C(CN1CCC(O)(c2cccnc2)CC1)Nc1ccc(F)cc1	2.4
SMILES	Tgondii IFNg
CCc1nc(-c2c(-c3ccccc3)ncn2CCCO)c(C)[nH]1	3.1
CC1(C(=O)NCc2ccc(F)cc2F)CCN(C(=O)c2ccccc2)CC1	29.7
O=C(c1ccccc1Cl)N1CCC2(CC1)Nc1ccccc1-n1cccc12	16.4
Cc1ccc(C(=O)N2CCc3c([nH]c4ccccc34)C2c2ccc(F)cc2)cc1 (centres undefined)	-18.6
Cc1cc2c(cc1O)NC(=O)CC2c1nccs1 (centres undefined)	-29.1
COc1ccc(NC(=O)N2CCC(c3nc(C(=O)N4CCOCC4)c(C)o3)CC2)c(C)c1	17.4
COc1ccccc1CNC(=O)Cn1c(=O)ccc2cc(S(=O)(=O)N3CCC(C)CC3)ccc21	-33.4
CC(C)c1ccc2c(c1)CCC1C(C)(C(N)=O)CCCC21C (centres undefined)	-71.9*
Cc1oc(-c2ccc(OC(C)C)cc2)nc1CSc1nc2ncccc2o1	-95.6*
CO[C@H]1CC[C@@H]2CCOc3c(C#N)cccc3C(=O)N(C)C[C@@H](OC)[C@@H](C)C(=O)N(C)C[C@@H]1O2	-30.3
Clc1ccc(-c2cc(-c3cccs3)c(-c3ccccc3)o2)cc1	140.8
Cc1cccc(Nc2nc(C(=O)NCc3ccc(C)o3)nc3ccccc23)c1	-51.0
CCOCc1cc(-c2nccn2-c2cccnc2)ccc1OC	-3.1
O=C(Cn1ncc2c(N3CCCC3)ncnc21)Nc1ccc(F)c(Cl)c1	-45.4
c1ccc2nc3c(cc(N4CCOCC4)c4ccccc43)nc2c1	-103.7*
O=C1c2cccc3cccc(c23)C(=O)N1CCO	-26.9
COc1ccc(-c2nc(C)c(CCNS(=O)(=O)c3ccc(F)c(C(F)(F)F)c3)s2)cc1	i
CCn1cc(C(CNC(=O)Nc2ccc(OC)cc2OC)c2cccnc2)c2ccccc21 (centres undefined)	i
COc1ccc(S(=O)(=O)NCCc2sc(-c3ccc(OC)c(OC)c3)nc2C)cc1F	134.3
OC1(C(F)(F)F)CC(/C=C/c2ccc3c(c2)OCO3)=NN1 (centres undefined)	-86.4*
CCOc1ccc(CNC(=O)Cn2ncc3c(N4CCC(C)CC4)ncnc32)cc1OCC	189.4
COc1ccccc1CC(=O)Nc1ccc(-c2nc(Cn3cc(C)cn3)c(C)o2)cc1	-94.7*
Cc1cccc(NC(=O)COc2nc(C)nc3ccccc23)c1	-7.7
CO[C@@H]1CN(C)C(=O)c2ccc(NC(=O)Nc3cc(F)ccc3F)cc2OC[C@H](C)N(C(=O)c2ccccn2)C[C@@H]1C	2.5
CCCc1ccc(S(=O)(=O)N2CCC3(CC2)Nc2cc(OC)ccc2-n2cccc23)cc1	8.7
OC1CCN(c2ccnc(N3C[C@@H]4[C@@H]5CC[C@@H](C5)[C@@H]4C3)n2)C1 (some centres undefined)	-7.9
